TRPML1 ag: activates the human TRPML1 channel. 410,000 compounds, 0.12% hits. TRPML1-expressing cells, Ca2+ dye fluorescence, FDSS. AID 624414. activation, % (test concentration not listed). Q9GZU1; note: 0% is about no effect
Target sequence (Q9GZU1 whole entry, looked up): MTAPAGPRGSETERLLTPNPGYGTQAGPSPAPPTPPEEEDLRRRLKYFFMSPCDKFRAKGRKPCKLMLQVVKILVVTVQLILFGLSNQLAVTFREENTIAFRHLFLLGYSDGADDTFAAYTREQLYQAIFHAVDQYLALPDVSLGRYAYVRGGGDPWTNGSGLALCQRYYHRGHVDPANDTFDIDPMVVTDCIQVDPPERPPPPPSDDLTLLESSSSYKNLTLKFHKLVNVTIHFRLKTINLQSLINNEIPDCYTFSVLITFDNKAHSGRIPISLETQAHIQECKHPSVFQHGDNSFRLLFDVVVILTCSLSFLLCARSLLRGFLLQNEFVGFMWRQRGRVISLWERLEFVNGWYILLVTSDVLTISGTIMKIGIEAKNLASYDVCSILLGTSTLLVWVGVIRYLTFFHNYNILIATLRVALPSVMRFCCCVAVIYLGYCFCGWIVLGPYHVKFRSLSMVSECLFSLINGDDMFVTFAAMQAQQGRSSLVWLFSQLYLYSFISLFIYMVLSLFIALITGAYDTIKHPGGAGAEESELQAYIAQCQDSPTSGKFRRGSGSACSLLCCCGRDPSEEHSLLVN
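Calcium fluorescence on an FDSS kinetic reader gave the read-out. Tet-induced TRPML1-DL cells were plated overnight, dye-loaded (Ca8 with quencher, 45-90 min, room temperature, dark), then read 110 s after compound addition, and again 110 s after 4uM final 54-4 (EC80).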
IL-2 act: activators of IL-2. IL-2 activation reporter assay, cell-based qHTS; stimulated with anti-CD3/CD4/CD28 beads; in transgenic mouse T cells. activation, % (series mostly up to about 46 µM). 360,000 compounds, 0.065% hits. AID 652025; note: 0% is about no effect
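Unstimulated transgenic mouse T cells, 750 per well, received compound and, after 60 minutes, anti-CD3/anti-CD4 bead plus anti-CD28 stimulation. EGFP and DsRed were quantified after 18 hours.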
TSG101-PTAP inh: blocks PTAP/TSG101 interaction to inhibit HIV-1 budding; 340,000 tested, under 10 active; Q99816; Potency, µM (series often up to 115 µM), without a hit: top-dose activity change, negative = inhibition, hits mostly inhibitors; Fluorescence polarization, FITC-PTAP peptide / Tsg101 binding; active = well fitted inhibition curve with a large enough effect in the main read-out, with a control signal flat, not every such curve was filed as active; inconclusive = small, poorly fitted or top-dose-only effect, or effect the other way, or a change in a side signal; inactive = no such curve, though single readings can be large or run the other way; note: potency is the fitted concentration of half-maximal effect; % of control where 0% means no effect
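Fluorescence anisotropy tracks displacement of a FITC-tagged PTAP peptide (50 nM) from the Tsg101 binding domain (10 uM), following a 20 min room-temperature incubation at pH 7.5.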
PKM2 activator: PKM2 (human) enzyme activation; P14618; purified PKM2, Kinase-Glo ATP luminescence, activation; response scale: 0% is enzyme alone, no compound; Potency, µM (series often up to 57.5 µM), for the others: at the top dose activation, actives largely listed as activators; 260,000 compounds, 0.34% hits; active = well fitted activation curve with a large enough effect; inconclusive = small, poorly fitted or top-dose-only effect; inactive = no such curve, though single readings can be large or run the other way; note: potency is the fitted concentration of half-maximal effect; % is set by controls: 0 for no effect and ±100 for the full control effect; nearly all actives have a fitted effect of over 55% in size
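Kinase-Glo luminescence reports ATP generated from ADP (0.1 mM) and PEP (0.5 mM) by purified hPK-M2 after 1 h at room temperature, pH 7.2 imidazole buffer; intermediate enzyme activity allows detecting inhibitors and activators.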
BRCA1 expr up: activators of BRCA1 expression | AID 624202 | 380,000 compounds, 1.1% hits | MCF7-BRCA1-FFLuc reporter, luminescence, 48 h; response scale: scaled: vehicle 0%, 10 µM genistein 100% | Potency, µM (top dose mostly 46.1 µM), for the others: at the top dose activation, usual class: activators; active = well fitted activation curve with a large enough effect; inconclusive = small, poorly fitted or top-dose-only effect; inactive = no such curve, though single readings can be large or run the other way; note: potency is the fitted concentration of half-maximal effect; nearly all actives have a fitted effect of over 80% in size
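MCF7 cells carrying a BRCA1-firefly luciferase reporter (2000 cells/well, phenol-red free MEM) were attached for 2 h at 37 °C, then given compounds for 48 h. Luminescence was read 15 min after luciferase reagent; activity normalized to genistein (10 microM) and DMSO.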
TRPML1 inh: blocks the human TRPML1 channel. activity change, negative = inhibition, % (no concentration beside the values). AID 624415. TRPML1-inducible cells, Ca2+ dye fluorescence, FDSS; hits give low values; inhibition of EC80 agonist-evoked calcium signal. 390,000 compounds, 0.02% hits. Q9GZU1; in the data active = activity change below about -50%; inconclusive = between about -30% and that limit;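 note: stimulus is agonist 54-4 at its EC80 concentration; % is set by controls: 0 for no effect and ±100 for the full control effect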
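Tet-induced TRPML1-DL cells loaded with Ca8 no-wash calcium dye were read kinetically on FDSS. Compound addition was followed by EC80 agonist 54-4 (4 uM final); inhibition was read over 110 s.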
The depositor's hits bear a star. Only some compounds are listed: those with a hit (about 1.3% of all), similar ones and a draw of the others. Cut-off read from the data, not from the text of the source, unless noted: active = activation above about 50%; inconclusive = mostly about 30% to 49%; inactive = weaker than that.

Screening O=[N+]([O-])c1cc(/C=N/O)ccc1Oc1cccc(Cl)c1 returned TRPML1 ag -0.3, IL-2 act -2.0, TSG101-PTAP inh 0.0%, PKM2 activator -6.7%, BRCA1 expr up -3.2% and TRPML1 inh 5.2.
`COc1cc(NC(=O)Cn2c(=O)n(CC3CCC(C(=O)NCCc4ccccc4)CC3)c(=O)c3ccccc32)cc(OC)c1` (stereo not given) gave TRPML1 ag -0.2, BRCA1 expr up 0.0% and TRPML1 inh 0.0.
`Cc1cccc(N=c2oc3cc(O)ccc3cc2C(N)=O)c1` gave TRPML1 ag 0.6, IL-2 act -1.1, TSG101-PTAP inh 2.0%, PKM2 activator -1.4%, BRCA1 expr up 11.2µM* and TRPML1 inh 10.0.
`CC1CCc2sc(C(=O)NC3CCCCC3)cc2C1` (stereo not given) gave TRPML1 ag 0.0, IL-2 act 1.6, TSG101-PTAP inh -0.5%, BRCA1 expr up 11.2µM* and TRPML1 inh 7.8.
Screening Cc1ccccc1CN1[C@H](C)[C@H](c2ccccc2)OCCS1(=O)=O returned TRPML1 ag -0.9.
O=C(/C=C/c1ccc2c(c1)OCO2)c1ccc[nH]1 was read as TRPML1 ag 1.5, IL-2 act -5.1, TSG101-PTAP inh -2.7%, PKM2 activator -12.3%, BRCA1 expr up 7.94µM* and TRPML1 inh 6.1.
`CCOc1ccc(N(CC(=O)Nc2ccc3c(c2)OCO3)S(=O)(=O)c2ccccc2)cc1` gave TRPML1 ag 1.0 and TRPML1 inh 4.2.
For CC1CCc2c(C(=O)NCC3CCCO3)csc2C1 (stereo not given) the results were TRPML1 ag 0.4, IL-2 act -0.1, TSG101-PTAP inh -2.9%, PKM2 activator 1.1%, BRCA1 expr up 11.2µM* and TRPML1 inh -14.2.
For COCCN=C1NN=C(c2ccc(C)c([N+](=O)[O-])c2)CS1 the results were TRPML1 ag 6.0, IL-2 act -2.4, TSG101-PTAP inh -11.0%, PKM2 activator 0.7%, BRCA1 expr up 3.16µM* and TRPML1 inh 12.1.
Cc1cc(Cl)ccc1OCC(=O)Nc1ccccc1N1CCOCC1 was read as TRPML1 ag 75.5*, IL-2 act -2.0, TSG101-PTAP inh -3.1%, PKM2 activator -2.4%, BRCA1 expr up -16.8% and TRPML1 inh -12.0.
CN(C)S(=O)(=O)Nc1ccc(-c2cn3ccsc3n2)cc1 was read as TRPML1 ag 0.5, BRCA1 expr up 11.2µM* and TRPML1 inh -4.0.
Screening COc1cccc(NC(=O)c2oc3ccccc3c2NC(=O)c2ccc(OC(C)C)cc2)c1 returned TRPML1 ag 0.1 and TRPML1 inh 28.4.
Screening CCC(=O)Nc1ccccc1C(=O)OCC(=O)c1ccccc1 returned TRPML1 ag 0.7, IL-2 act 0.1, TSG101-PTAP inh -5.7%, PKM2 activator -4.6%, BRCA1 expr up 2µM* and TRPML1 inh 5.5.
For COc1ccc2nc(C)cc(SCC(=O)N/N=C/c3ccc(O)c(O)c3)c2c1 the results were TRPML1 ag 0.4, IL-2 act -3.4, TSG101-PTAP inh -5.6%, PKM2 activator 25.1µM*, BRCA1 expr up -35.6% and TRPML1 inh -1.5.
For Cc1cc(C)cc(NC(=O)c2cc(Cl)sc2Cl)c1 the results were TRPML1 ag 2.9, IL-2 act -2.2, TSG101-PTAP inh -3.3%, PKM2 activator -4.6%, BRCA1 expr up 10.6% and TRPML1 inh -9.0.
CC(C)NC(=O)c1cc(-c2ccc(F)cc2OC(C)C)n[nH]1 was read as TRPML1 ag -0.8, IL-2 act 0.2 and BRCA1 expr up -16.3%.
`CCOC(=O)c1sc2ccccc2c1S(=O)(=O)NCc1ccccc1OC` gave TRPML1 ag 2.6 and TRPML1 inh 36.3.
`Cc1ccc(-n2ncc3c(NCCc4ccccc4)ncnc32)cc1C` gave TRPML1 ag 1.3 and TRPML1 inh 42.9.
Screening O=C1C(Cl)=C(N2CCOCC2)C(=O)N1c1cccc(Cl)c1 returned TRPML1 ag -0.6, IL-2 act 2.6, TSG101-PTAP inh 0.0%, PKM2 activator 14.1µM*, BRCA1 expr up -4.9% and TRPML1 inh 6.7.
`CCOc1ccc(/C=N/NC(=O)Nc2ccccc2)cc1` gave TRPML1 ag 0.5, IL-2 act -3.4, TSG101-PTAP inh -1.0%, PKM2 activator -5.3%, BRCA1 expr up inconclusive and TRPML1 inh -8.5.
CCn1cc([N+](=O)[O-])c(C(=O)N2N=C(c3ccc(O)c(OC)c3)CC2c2ccccc2O)n1 (stereo not given) was read as TRPML1 ag 0.1, IL-2 act -2.0, TSG101-PTAP inh 0.9%, PKM2 activator 17.8µM*, BRCA1 expr up -20.3% and TRPML1 inh -7.6.
`CC(C)(C)n1ncc2c(=O)n(Cc3ccc(C#N)cc3)cnc21` gave TRPML1 ag 0.3 and TRPML1 inh -5.3.
Screening COc1ccc(-c2c(C)c3ccc(O)c(CN4CCCCC4)c3oc2=O)cc1OC returned TRPML1 ag -0.7 and TRPML1 inh -7.4.
COc1ccc(C(=O)Nc2nc3ccc(S(C)(=O)=O)cc3s2)cc1 was read as TRPML1 ag -0.5, IL-2 act -1.5, TSG101-PTAP inh -1.7%, PKM2 activator 1.3%, BRCA1 expr up 24.7% and TRPML1 inh -4.2.
For CC(C)COc1ccc(-c2nnn(CC(=O)N3CCCC3)n2)cc1 the results were TRPML1 ag 0.1, IL-2 act 0.7, TSG101-PTAP inh -2.4%, PKM2 activator 0.3%, BRCA1 expr up 10µM* and TRPML1 inh -11.0.
`N#C/C(C(=O)c1ccccc1)=C1/CCCCCN1` gave TRPML1 ag 2.0, IL-2 act 0.4, TSG101-PTAP inh -2.5%, PKM2 activator -6.4%, BRCA1 expr up 3.98µM* and TRPML1 inh -14.0.
O=C(c1ccccc1)N1CCC(=O)N1c1ccccc1 was read as TRPML1 ag 0.7, IL-2 act 0.2, TSG101-PTAP inh -4.4%, PKM2 activator -18.0%, BRCA1 expr up -6.8% and TRPML1 inh 5.1.
Screening Clc1cc(Br)ccc1OCCN1CCOCC1 returned TRPML1 ag 0.9, IL-2 act -0.7, TSG101-PTAP inh -3.5%, PKM2 activator -10.4%, BRCA1 expr up 10.1% and TRPML1 inh 26.3.
